Screens deposited in PubChem by National Center for Advancing Translational Sciences (NCATS).
KDM5B inh: inhibitors of human KDM5B histone demethylase; KDM5B demethylase, FDH-coupled NADH fluorescence (FDH is formaldehyde dehydrogenase); 2.6% of 220,000 active; Q9UGL1; AID 1347165; Potency, µM (titrated, usually from 57.7 µM), actives largely listed as inhibitors; active = well fitted inhibition curve with a large enough effect; note: 0% is about no effect; nearly all actives have a fitted effect of over 70% in size
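qHTS format, multiple compound concentrations. Buffer 50 mM HEPES pH 7.5/0.01% Tween-20; 200 nM KDM5BΔAP final; 10 min compound preincubation; substrate-mix levels 12.5 µM peptide, 25 µM α-KG, 0.25 mM NAD⁺; 30 min RT; ΔRFU.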
* marks the source's active call; other numbers are inactive results; i = inactive. This is one part of a sample in which hits are shown more often than they occur. Potency is the fitted concentration of half-maximal effect.

SMILES	KDM5B inh
CN1CC2(CCN(Cc3ccccn3)CC2)CC1C(=O)N1CCOCC1 (stereo not drawn)	20µM*
Cc1cccc(NC(=O)CN2C(=O)NC(c3ccccc3Cl)C3=C2COC3=O)c1C (stereo not drawn)	i
N#CC1(NC(=O)COC(=O)c2nn(Cc3ccccc3)c(=O)c3ccccc23)CCCCC1	i
O=C(NCc1nnc2n1C(C(=O)O)CC2)c1ccc2c(c1)OC(F)(F)O2 (stereo not drawn)	25µM*
CCOC(=O)C1=CN(c2ccc(F)cc2)C=C(C(=O)OCC)C1c1ccc(F)cc1	i
CS(=O)(=O)N[C@H]1C[C@H]2C(=O)Nc3cc(Cl)ccc3C(=O)N2C1	i
O=C(O)/C(=C\c1ccc(Br)cc1)Sc1nc2ccccc2s1	i
O=C(CSc1nc2ccsc2c(=O)n1-c1cc(F)cc(F)c1)Nc1ccc2c(c1)OCCO2	i
O=Cc1ccc(OCc2ccc(Cl)cc2)c(Br)c1	i
COc1ccc(C)cc1S(=O)(=O)Nc1ccc(Nc2nc(C)cc(N3CCOCC3)n2)cc1	i
CC(=O)Nc1cccc(C(C)NC(=O)NOCc2ccccc2)c1 (stereo not drawn)	i
CC(C)Oc1ccc(C(CC(=O)O)NC(=O)c2ccc(C(C)(C)C)cc2)cc1 (stereo not drawn)	i
O=C(N[C@H]1CCN2C(=O)c3cc(-c4ccc(F)cc4F)ccc3NC(=O)[C@H]12)c1cccc(F)c1	i
CN(C(=O)[C@@H]1C[C@@H](c2ccc(F)cc2)N([S+](=O)([O-])c2ccccc2)C1)c1ccccc1	i
O=C(CCC1CCCC1)NCCc1noc(-c2ccccc2)n1	i
Cc1cn2nc(C(=O)NCc3cc(F)cc(F)c3)cc2c(=O)[nH]1	i
CCCc1noc(-c2cccn3c(CNC(=O)c4cc(C)ccc4C)nnc23)n1	28µM*
Cc1ccccc1[C@H]1C[C@@H](O)[C@@H](O)[C@@H]1NC(=O)C(C)C	i
CNC(=O)[C@@H]1C[C@H](Oc2ccccc2)CN1C(=O)c1cc(-c2ccc(C)cc2)n[nH]1	i
O=C(Nc1cccc(F)c1)N1CCc2c(c3ccccc3n2CC2CC2)C1	22µM*
Cc1ccc(C(=O)NNC(=O)C2CCCCC2)cc1Cl	i
CC(C)c1noc(-c2cccn3c(CNC(=O)c4ccc(F)c(F)c4)nnc23)n1	11µM*
O=C(NCc1ccc(Cn2cccn2)cc1)c1cn[nH]c1-c1ccc(F)cc1	i
COc1ccc(CCC(=O)NCc2nnc3c(-c4nc(C5CC5)no4)cccn23)cc1	i
COc1ccc(-c2noc([C@@H]3C[C@H](NS(=O)(=O)c4ccc(OC)cc4)CN3C)n2)cc1	i
SMILES	KDM5B inh
CC(C)c1nc2cc(NC(=O)c3ccc(=O)[nH]c3)ccc2o1	i
N#Cc1nc(C2CC2)oc1N1CCN(CC2CCCCC2)CC1	i
O=C(NCC1CCCO1)c1ccc(COc2ccccc2)cc1 (stereo not drawn)	i
O=C(c1cc2cc(Br)ccc2oc1=O)N1CCc2ccccc2C1	i
N#Cc1cn(CC(=O)Nc2ccc(F)c(F)c2)c2ccccc12	i
CCCN1CCN(C(=O)c2cc(NC(=O)C3CCC3)cc3nc(C)ccc23)CC1	22µM*
CCN(CC)CCCNc1oc(-c2ccco2)nc1S(=O)(=O)c1ccc2c(c1)OCCO2	i
COc1ccc(-c2ccc3c(n2)CN(C)C(=O)CO3)cc1	35µM*
COc1ccc(-c2cc3nc4c(c(=O)n3[nH]2)CN(C(=O)CCCc2nc3ccccc3s2)CC4)cc1	32µM*
CCc1nn2c(-c3ccco3)ccnc2c1-c1ccccc1	i
CC(C)c1nc2c(c(-c3ccc(O)cc3)n1)CCN(Cc1ccc(C(F)(F)F)cc1)CC2	i
CC(Sc1nnc(N2CCCC2)n1-c1cccc(Cl)c1)c1nc(-c2ccco2)no1 (stereo not drawn)	i
CNC(=O)c1ccc(I)cc1	i
O=C1CN(C(=O)Cn2ccc3ccc(OCc4ccccc4)cc32)CCN1	i
NC(=O)c1cn[nH]c1NCc1cccnc1	i
CC(=O)Nc1ccc(CNCc2nc(C)cs2)cc1	i
COC(=O)c1ccc(OCC(=O)c2ccc3c(c2)OCO3)c(OC)c1	i
CCc1noc(-c2cccn3c(CNC(=O)C(C)c4ccccc4)nnc23)n1 (stereo not drawn)	22µM*
Cc1ccc(C(=O)NC2CCCN(c3ccc(C(F)(F)F)cn3)C2)cn1 (stereo not drawn)	i
CC1CCC(NC(=O)c2ccc(C(N)=O)cc2)CC1 (stereo not drawn)	i
Cc1oc(-c2ccc3ccccc3c2)nc1CN1CCNC(=O)C1	28µM*
CC(C)NC(=O)N1Cc2ccccc2OC2(CCN(Cc3ccncc3)CC2)C1	i
CSc1nnc(-c2nn(C)c3c2CN(S(=O)(=O)c2ccccc2)CC3)n1C	i
CC(=O)Oc1ccc2c(C)c(CC(=O)NCCc3ccc(Cl)cc3)c(=O)oc2c1OC(C)=O	i
COc1ccc(-c2ccc3c(c2)C(=O)N2CCN(C(=O)COc4ccccc4)C[C@@H]2C(=O)N3)cc1	28µM*
SMILES	KDM5B inh
O=C1CCCCN1CCNc1ccc(-c2nc(-c3ccccc3F)no2)cn1	32µM*
CCC(Sc1nccn1-c1cccc(F)c1)C(=O)Nc1cc(C)on1 (stereo not drawn)	i
O=C(CCc1cccc(F)c1)NC1CC2CC1C1CCCC21 (stereo not drawn)	i
COc1cccc(C(=O)N2CCC3(CC2)NC(=O)N(c2cccc(F)c2)N3)c1OC	i
O=C(Nc1cnc(-c2ccc(Cl)cc2)nc1)c1ccc(F)c(F)c1	i
CCc1cccc2c(C(=O)O)cc(-c3ccccc3C)nc12	i
COc1ccc(NC(=O)Cn2ccn3nc4c(c3c2=O)CCCC4)cc1OC	i
CC(C)(C)c1ccc(C(CC(=O)O)NC(=O)c2ccc(F)cc2)cc1 (stereo not drawn)	i
O=C(NC(C1CC1)C1CC1)c1ccccc1Cl	i
COC(=O)C1=C(C)N=C2SC=C(CC(=O)N(C)Cc3ccco3)N2C1c1ccc(Cl)cc1 (stereo not drawn)	18µM*
COc1ccc(C(=O)Nc2nc(-c3nc4ccccc4s3)cs2)cc1	i
CC1CS(=O)(=O)N(c2ccc(S(=O)(=O)NCc3cccnc3)cc2)C1=O (stereo not drawn)	i
CC(C)Cc1nc2nccc(-c3ccncc3)n2n1	28µM*
COc1ccc(-c2cnc3[nH]cc(CC(=O)N4CCC(OC)CC4)c3c2)cc1	35µM*
COc1ccc(C(=O)Nc2ccc3c(c2)CN(Cc2ccc(OC)cc2OC)C(=O)C(C)O3)cc1 (stereo not drawn)	i
Clc1ccccc1C1Cn2cnc(-c3nc(-c4ccncc4)no3)c2CO1 (stereo not drawn)	i
C/C(CCc1ccc(O)cc1)=N\NC(N)=S	i
O=C(NCCCn1ccnc1)c1ccc(-c2ncc3cnc(-c4ccccc4)cn23)cc1	32µM*
CCNc1nc(-c2ccc(NC(C)=O)cc2)cs1	i
Cc1nn(-c2nc3c(c(=O)n(Cc4ccccc4Cl)c(=O)n3C)n2C(C)C)c(C)c1C	i
CCN(CC)C(=O)c1c(-c2ccc(F)cc2)noc1[C@H](C)O	i
COc1ccc2c(c1)CCN=C2C[C@H]1CN(C(=O)Cc2cccs2)CC[C@H]1CC(=O)O	35µM*
C=CCNC(=O)c1ccccc1NC(=O)c1cnccn1	i
CO[C@H]1[C@H](NC(=O)c2ccc(F)cc2)c2ccccc2C12CCNCC2	i
Cc1cc(=O)n(CC(=O)Nc2cc(Cl)ccc2C)c(N2CCOCC2)n1	i
O=C(CCC1CCCN(S(=O)(=O)c2ccccc2)C1)NCC1CC1 (stereo not drawn)	20µM*
O=C(Cn1c(=O)n2nc(-c3cccc(F)c3)nc2c2ccccc21)NCc1ccc(Cl)cc1	i
O=C1COCC2(CN(CCCc3ccccc3)C2)CN1Cc1ccccc1	i
CN1C[C@H](C(=O)Nc2ccccc2)C[C@H]1c1cccc(C(F)(F)F)c1	i
Cc1cn2nc(C(=O)NCCc3ccccc3)cc2c(=O)[nH]1	i
